PLK1 PBD block – PLK1 (human) polo-box domain binding inhibition; actives 2.8% (n = 360,000); Potency, µM, for the others: max response, negative = inhibition, usual class: inhibitors; P53350; Plk1 PBD binding of FITC phosphopeptide, fluorescence polarization; also: series mostly up to about 57 µM; % is scaled to controls: 0 for no effect and ±100 for the full control effect; nearly all actives have a fitted effect of over 65% in size
JMJD2A Tudor inh – inhibitors of human JMJD2A Tudor domain | AlphaScreen JMJD2A-Tudor / H3K4me3 peptide binding | Potency, µM (top dose mostly 114 µM), inactives show at the highest dose activity change, negative = inhibition, hits mostly inhibitors | actives 4.4% (n = 390,000) | AID 504339; also: % is scaled to controls: 0 for no effect and ±100 for the full control effect; nearly all actives have a fitted effect of over 50% in size
HP1b chromo inh – HP1-beta chromodomain-methylated histone interaction inhibition | AID 540317 | AlphaScreen HP1-beta / biotin-H3K9me3 peptide binding | Potency, µM (highest dose often 114 µM), for the others: top-dose activity change, negative = inhibition, hits mostly inhibitors | actives 0.56% (n = 390,000) | P83916; also: nearly all actives have a fitted effect of over 70% in size
Target sequence (P83916 whole entry, looked up): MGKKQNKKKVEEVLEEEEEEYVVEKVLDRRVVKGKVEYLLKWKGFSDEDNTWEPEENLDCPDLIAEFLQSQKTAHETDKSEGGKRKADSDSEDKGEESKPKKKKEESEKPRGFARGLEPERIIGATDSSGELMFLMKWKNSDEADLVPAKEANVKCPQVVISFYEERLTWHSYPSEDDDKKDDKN
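HP1-beta protein (50 nM final) preincubated 30 min at room temperature with biotinylated H3(1-18)K9me3 peptide (50 nM) in PBS pH 7.4, 0.01% Tween-20, then compound added for 30 min. AlphaScreen streptavidin donor/nickel chelate acceptor beads (10 ug/mL final), 30 min dark, luminescence read.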
BAZ2B inh – blocks human BAZ2B; actives 4.4% (n = 360,000); Potency, µM (series often up to 114 µM), inactives show at the top dose activity change, negative = inhibition, actives largely listed as inhibitors; AID 504333; Q9UIF8; AlphaScreen BAZ2B-H3K14Ac peptide displacement; also: % is scaled to controls: 0 for no effect and ±100 for the full control effect; nearly all actives have a fitted effect of over 60% in size
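BAZ2B (50 nM) with biotin-H3(5-23)K14Ac peptide (50 nM) in PBS pH 7.4, 0.01% Tween-20, preformed 30 min, then compound 30 min at room temperature; top concentration 110uM. AlphaScreen streptavidin donor/nickel chelate acceptor beads (10 ug/mL final), 20 min dark, signal read.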
Sfp PPTase inh – Sfp phosphopantetheinyl transferase inhibition | actives 3.5% (n = 310,000) | Potency, µM, for the others: largest response in the series, negative = inhibition, usual class: inhibitors | Biochemical Sfp PPTase activity, qHTS | AID 1490 | Q9F4F7;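 also: the enzyme is Sfp with the accession as filed and its product quenches rhodamine fluorescence; 0% = enzyme reaction without inhibitor and -100% = no enzyme wells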
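Fluorescence-quenching assay: 15 nM Sfp-PPTase preincubated 15 min at room temperature with compound, then 5 uM rhodamine-CoA and 12.5 uM BHQ-2-labelled YbbR peptide added. Fluorescence (ex 525/em 598 nm) read at start and after 30 min; difference gives rate.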
G9a inh – inhibitors of human histone lysine methyltransferase G9a. G9a H3K9 monomethylation, AlphaScreen, 2 h. Potency, µM (titrated, usually from 102 µM), for inactives: at the top dose activity, negative = inhibition, actives largely listed as inhibitors. actives 8.8% (n = 350,000); also: % is scaled to controls: 0 for no effect and ±100 for the full control effect; nearly all actives have a fitted effect of over 75% in size
Target sequence (Q96KQ7 913-1193 limits assumed): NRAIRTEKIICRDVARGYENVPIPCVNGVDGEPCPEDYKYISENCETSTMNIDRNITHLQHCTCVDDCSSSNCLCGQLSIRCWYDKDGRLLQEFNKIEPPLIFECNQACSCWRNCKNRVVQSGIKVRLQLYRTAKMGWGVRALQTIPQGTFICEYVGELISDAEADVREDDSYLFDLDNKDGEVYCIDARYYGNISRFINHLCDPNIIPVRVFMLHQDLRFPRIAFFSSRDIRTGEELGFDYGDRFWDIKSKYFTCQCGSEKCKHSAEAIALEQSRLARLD
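AlphaScreen detection with an anti-monomethyl H3K9 antibody quantified product after a 2 h room-temperature reaction containing 500 nM biotinylated H3K9 peptide, 20 µM SAM and 20 nM enzyme, which had been preincubated 15 min with compound.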
Numbers without * were called inactive; ? = inconclusive; . = no result given; [ ] = remark or other dose. Rows were chosen to be rich in hits. Some 12% of all compounds tested hit in one or more screens of this group. Calls follow the shape of the dose curve; as a rule, active = well fitted curve in the direction sought with a large enough effect; inconclusive = small, poorly fitted or top-dose-only effect, or another doubt; inactive = no such curve, though single readings can be large; an effect the other way counts as inactive or inconclusive. Potency is read from the fitted curve at half-maximal effect.

SMILES	PLK1 PBD block	JMJD2A Tudor inh	HP1b chromo inh	BAZ2B inh	Sfp PPTase inh	G9a inh
CCC(=O)O[C@@](Cc1ccccc1)(c1ccccc1)[C@@H](C)CN(C)C	.	.	.	.	7.8%	25.4%[21.5 µM]
C/C(Cl)=C/CC1(CN2CCCC2=O)C(=O)NC(=O)NC1=O	1.2%	10.5%	30.5%	43.4%	7.4%	?
COc1ccc(C(C)=O)cc1Cc1c(O)[nH]c(=S)[nH]c1=O	?	?	-7.3%	-17.9%	50.1µM*	8.91µM*
CCOc1cc(CN2CCN(C(=O)Cc3ccccc3)CC2)ccc1OC	5.1%	28.2µM*	?	56.2µM*	-13.2%	.
CC(=O)[C@H]1CC[C@H]2C3CC[C@H]4C[C@](C)(O)CC[C@]4(C)C3CC[C@]12C (stereo not given in full)	.	.	.	.	2.4%	.
CCN1CCN(C(=O)Cc2ccc(C)cc2)CC1	-4.2%	-5.6%	26.7%	-11.1%	-2.6%	7.3%
COc1ccccc1N1CCN(Cc2ccc(SC)cc2)CC1	2.0%	28.2µM*	?	50.1µM*	?	10µM*
CC(=O)c1ccc(OC(C)C)c(Cc2c(O)[nH]c(=S)[nH]c2=O)c1	?	0.3%	26.2%	-12.5%	22.4µM*	.
NC(=O)CN1CC(O)CC1=O (stereo not given)	.	.	.	.	6.0%	1.2%[59 µM]
C/C=C(\C)CN1CCN(c2ccccc2F)CC1	-7.2%	3.16µM*	?	?	-18.0%	?
CN1CC[C@@]23CCCCC2C1Cc1ccc(O)cc13 (stereo not given in full)	.	.	.	.	11.1%	.
C[C@H](N)Cc1ccccc1	.	.	.	.	7.0%	-35.8%[12.7 µM]
CC(C)Oc1ccc(Cc2c(O)[nH]c(=O)[nH]c2=O)cc1	-24.7%	-14.5%	18.2%	2.3%	-14.3%	-7.2%[59 µM]
Cc1ccccc1-n1c(O)c(/C=N/NC(=O)c2ccncc2)c(=O)[nH]c1=O	-6.0%	89.1µM*	34.8%	?	16.7%	-0.8%
Cn1ncnc2c(=O)n(C)c(=O)nc1-2	?	-4.3%	62.1%	7.7%	?	12.6µM*
CCCN1CCC[C@@H]2Cc3n[nH]cc3C[C@H]21	.	.	.	.	.	21.9%[12.7 µM]
CC(n1cc(C[C@H](N)C(=O)O)c2ccccc21)n1cc(C[C@H](N)C(=O)O)c2ccccc21	.	.	.	.	28.2µM*	4.8%[59 µM]
OC[C@H]1O[C@@H](n2cnc3cc(Cl)c(Cl)cc32)[C@H](O)[C@H]1O	.	.	.	.	10.7%	?
CN1C(=O)[C@@H](NC(=O)c2cc3ccccc3[nH]2)N=C(c2ccccc2)c2ccccc21	.	.	.	.	11.2%	5.2%[59 µM]
CCCCC(CC)CNCC(O)c1ccccc1 (stereo not given)	-4.5%	7.08µM*	-22.0%	.	-4.2%	25.1µM*
COC1=CC(=O)O[C@@H](/C=C\c2ccccc2)C1	.	.	.	.	11.6%	29.4%[21.5 µM]
CN[C@@H](Cc1c[nH]c2ccccc12)C(=O)O	.	.	.	.	-5.3%	.
CCOC(=O)[C@]12Cc3cc(C)ccc3[C@H]1N(C)C(=O)c1cc(OC)ccc12	6.7µM*	.	.	.	.	.
[O]=[Cd]	.	.	.	.	10.9%	30.8%[59 µM]
S=P(NCCSCc1ccccc1)(N1CC1)N1CC1	2.5%	-31.0%	12.9%	.	.	.
CCC(c1nnnn1C1CCCCC1)N1CCC2(CC1)C(=O)NCN2c1ccccc1 (stereo not given)	-22.8%	.	.	.	.	.
CCOC(=O)[C@]12Cc3cc(Cl)ccc3[C@H]1N(C(C)C)C(=O)c1ccccc12	9.47µM*	.	.	.	.	.
CN(C)P(=NC(=S)c1cccn1C)(N(C)C)N(C)C	?	39.8µM*	-10.1%	?	-24.3%	10µM*
O=C(Nc1cccnc1)C1CCN(S(=O)(=O)c2cccs2)CC1	-1.2%	-17.4%	17.5%	1.5%	5.3%	16.5%
COc1ccccc1CN1CCN(Cc2ccc(Cl)cc2)CC1	-15.9%	39.8µM*	?	17.8µM*	79.4µM*	3.55µM*

High-throughput results from PubChem.
